Rows were chosen to be rich in hits. Some 3.3% of all compounds tested hit in one or more screens of this group.
BoNT A protease – BoNT/A light chain protease inhibitors, primary screen, biochemical, flow cytometry, MLPCN library. Botulinum neurotoxin type A light chain protease (Clostridium botulinum A str. ATCC 3502). multiplex microsphere protease substrate cleavage. inhibition, % at 10 µM. 0.17% of 360,000 active; further: plate controls were buffer without enzyme for full effect and enzyme alone for no effect
BoNT F protease – BoNT/F light chain protease inhibitors, primary screen, biochemical, flow cytometry, MLPCN library; Botulinum neurotoxin type F light chain protease (Clostridium botulinum); Multiplex microsphere protease cleavage assay; inhibition, % at 10 µM; 0.22% of 360,000 active; in the data active means inhibition above about 35%, passing the limit was not always enough; inconclusive means no clear call, values can overlap the other calls; further: plate controls were buffer without enzyme for full effect and enzyme alone for no effect
Autofluor counter – compound fluorescence in toxin protease inhibitor counterscreen | compound autofluorescence counterscreen, microsphere flow cytometry; active compounds read high | fluorescence intensity (no concentration beside the values) | 3.1% of 360,000 active; in the data active means fluorescence intensity above about 16000; inconclusive means no clear call, values can overlap the other calls
Anthrax LF inh2 – Bacillus anthracis LF protease inhibitors, primary screen, biochemical, multiplex microsphere, MLPCN library. 0.12% of 360,000 active. inhibition, % at 10 µM. multiplex microsphere protease cleavage assay; further: plate controls were buffer without enzyme for full effect and enzyme alone for no effect
Target sequence (P15917 whole entry, looked up): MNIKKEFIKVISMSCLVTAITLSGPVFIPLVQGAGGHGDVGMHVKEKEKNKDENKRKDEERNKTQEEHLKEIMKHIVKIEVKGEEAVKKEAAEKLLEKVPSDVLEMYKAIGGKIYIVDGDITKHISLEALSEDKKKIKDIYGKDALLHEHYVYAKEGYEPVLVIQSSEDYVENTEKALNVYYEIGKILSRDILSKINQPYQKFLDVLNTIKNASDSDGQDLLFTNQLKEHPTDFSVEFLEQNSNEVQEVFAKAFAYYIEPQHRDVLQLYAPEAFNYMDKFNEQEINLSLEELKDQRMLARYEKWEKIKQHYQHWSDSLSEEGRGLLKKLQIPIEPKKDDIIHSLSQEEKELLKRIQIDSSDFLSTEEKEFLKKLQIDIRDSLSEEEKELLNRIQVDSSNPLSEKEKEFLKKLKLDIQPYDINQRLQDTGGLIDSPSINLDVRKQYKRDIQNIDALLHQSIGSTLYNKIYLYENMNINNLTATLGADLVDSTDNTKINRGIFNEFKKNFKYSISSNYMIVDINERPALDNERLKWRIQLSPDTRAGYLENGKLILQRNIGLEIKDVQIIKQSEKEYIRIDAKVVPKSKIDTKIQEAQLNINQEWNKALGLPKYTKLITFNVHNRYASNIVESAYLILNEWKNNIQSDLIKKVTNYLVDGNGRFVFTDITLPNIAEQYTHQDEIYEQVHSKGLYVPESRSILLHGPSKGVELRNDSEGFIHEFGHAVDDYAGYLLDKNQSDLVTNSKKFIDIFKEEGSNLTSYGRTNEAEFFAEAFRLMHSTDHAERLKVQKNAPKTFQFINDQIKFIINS
MazEF act – activators of E. coli MazEF toxin-antitoxin RNase, primary screen, biochemical, fluorescence, uHTS; 0.32% of 350,000 active; AID 504720, 2011; activation, % at 20 µM; FAM/BHQ RNA-DNA oligo cleavage fluorescence, 5 h; in the data active means activation above about 50%
SSB-PriA inh – inhibitors of Klebsiella pneumoniae PriA binding to SSB C-terminal tail, primary screen, biochemical, AlphaScreen; PriA–SSB C-terminal tail interaction (Klebsiella pneumoniae); AlphaScreen SSBct-PriA binding, biotinylated peptide; inhibition, % at 33 µM; 0.6% of 430,000 active; in the data active means inhibition mostly above about 37%, no sharp cut-off; inactive means mostly below about 20%;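 further: plate controls were negative control peptide for no effect and reference peptide for full effect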
* marks the source's active call; other numbers are inactive results; ? = inconclusive; nt = no result given; ! = not confirmed by another sample. Unless noted, no stated cut-off is given here; in the data, active means inhibition above about 30%; inconclusive means no clear call, values can overlap the other calls; inactive means below that.

SMILES	BoNT A protease	BoNT F protease	Autofluor counter	Anthrax LF inh2	MazEF act	SSB-PriA inh
Cc1cccn2c(=O)c(C=NO)c(N3CCCC3)nc12	nt	nt	nt	nt	nt	-14
COc1ccc(Cl)cc1NC(=O)c1cn(-c2ccccc2)c(=O)cc1OC	nt	nt	nt	nt	nt	-4
O=C(O)C1CC(=O)N(c2ccc(OCc3ccccc3)cc2)C1 (configuration not stated)	3	4	21268*	1	3	0
O=C1CC(N(C(=O)c2ccco2)c2cccc(Cl)c2)C(=O)N1c1cccc(Cl)c1 (configuration not stated)	0	-4	11735	0	0	-8
Cc1ccc(NC(=O)c2cc(N3C(=O)C4CC=CCC4C3=O)ccc2N2CCCCC2)cc1 (configuration not stated)	0	-13	4187	-3	0	-6
O=C(OCC#CCSc1nc2ccccc2o1)c1cc2ccccc2o1	nt	nt	nt	nt	0	-52
O=C(CN(Cc1ccccc1)S(=O)(=O)c1ccc2c(c1)OCCO2)Nc1ccc2c(c1)OCCO2	0	-5	4248	-7	-22	-8
NS(=O)(=O)c1ccc(CCNC(=O)[C@@H]2CCCN2S(=O)(=O)c2ccccc2F)cc1	0	-7	5880	-9	5	-11
CCOC(=O)N1CCN(S(=O)(=O)c2ccc3c(c2)oc(=O)n3C)CC1	-3	-14	9984	-6	0	-15
Cc1cc(C)n2nc(SCC(=O)Nc3ccccc3)nc2n1	-2	-4	4384	-2	1	-12
CN1CCN(CCc2nc3cc(NC(=O)COc4ccccc4)ccc3n2C)CC1	1	-3	9293	2	-2	-12
CC1CCCN(S(=O)(=O)c2ccc(NC(=O)c3cccc(-n4cnnn4)c3)cc2)C1 (configuration not stated)	1	0	20061*	-2	-4	-7
CCCN1C(=O)/C(=C2\SC(=S)N(c3c(C)n(C)n(-c4ccccc4)c3=O)C2=O)c2ccccc21	nt	nt	nt	nt	11	-4
COc1cc(OC)c(S(=O)(=O)Nc2ccc(C(=O)O)cc2)cc1S(=O)(=O)Nc1ccc(C(=O)O)cc1	1	5	5361	-1	4	-25
COc1ccccc1N1CCN(C(=O)c2csc3nc(-c4ccc(F)cc4)cn23)CC1	nt	nt	nt	nt	nt	20*
CCOC(=O)CSc1nc2c(sc(=S)n2-c2ccccc2OC)c(=O)n1-c1ccccc1OC	-3	-1	3212	-9	-3	0
CCCOc1ccc(/C=C/C(=O)Nc2ccc([N+](=O)[O-])cc2C)cc1OC	?	0	22086*	2	-7	-7
O=C1CC(N2CCN(Cc3ccccc3)CC2)C(=O)N1c1ccccc1 (configuration not stated)	0	0	23947*	0	8	0
Cc1nc2ccccc2/c(=N\Nc2ccc([N+](=O)[O-])cc2)n1N	nt	nt	nt	nt	nt	0
CCOC(=O)c1c(NC(=O)c2nc3ccccc3s2)sc2c1CC(C)(C)NC2(C)C	nt	nt	nt	nt	nt	1
Cc1cc2cc(CNC(=O)c3cccc(F)c3)ccc2n1C	nt	nt	nt	nt	nt	-6
C=CCNC(=O)c1cccc(Br)c1	-3	-4	23849*	-1	-1	-12
Cn1cc(Cl)c(C(=O)N/N=C/c2ccc3c4c(cccc24)CC3)n1	3	1	4230	0	68*	nt
COc1ccc(-c2csc(NC(=O)/C=C/c3cccs3)n2)cc1OC	nt	nt	nt	nt	nt	1
CCN(CC)S(=O)(=O)c1ccc(NS(=O)(=O)c2ccc(F)cc2)cc1	0	-2	2777	1	4	-4
SMILES	BoNT A protease	BoNT F protease	Autofluor counter	Anthrax LF inh2	MazEF act	SSB-PriA inh
c1coc(Cn2c(SCc3nc4ccccc4[nH]3)nnc2-c2cnccn2)c1	1	-9	3347	1	-1	6
COc1ccc(-n2nc(C(=O)NCC(=O)NCc3ccco3)c3ccccc3c2=O)cc1Cl	1	2	21931*	-4	8	-11
COc1cccc(OCCn2c(C3CC(=O)N(Cc4ccc(F)cc4)C3)nc3ccccc32)c1 (configuration not stated)	nt	nt	nt	nt	nt	-9
O=C(NC(CO)(CO)CO)c1coc(=O)c(Br)c1	-1	-2	17123*	-2	8	-13
CCCC1CCC(C2=N/C(=C\c3ccc(OC)c(OC)c3)C(=O)O2)CC1 (configuration not stated)	0	-2	22779*	-1	-4	-3
O=C(c1cccc(C(F)(F)F)c1)N1CCC(O)(CS(=O)(=O)Cc2ccccc2Cl)CC1	?	-3	20377*	1	-14	-19
CC(OC(=O)COc1ccc(Nc2ccccc2)cc1)C(=O)N(C)c1ccccc1 (configuration not stated)	4	6	3985	3	-2	40*
COc1ccc(OC)c(NC(=O)NCCNc2ccc(Nc3ccncc3)nn2)c1	nt	nt	nt	nt	nt	-21
CC1CCCCC1=NNC(=S)NCCc1ccccc1 (configuration not stated)	nt	nt	nt	nt	nt	44*
CCCCSc1nnc2c(n1)[nH]c1ccccc12	-1	2	21409*	1	-2	-25
O=C(Nc1cccc(C(F)(F)F)c1)c1cc2ncc(Br)cn2n1	4	3	22276*	1	1	-7
O=C(NCCCn1nc(-c2cccs2)ccc1=O)c1c(F)cccc1F	nt	nt	nt	nt	nt	-12
CC1CCN(CC(=O)N2CCN(c3ccccc3)CC2)CC1	1	21	3399	-8	14	-11
C[C@H](NC(=O)c1ccccc1)C(=O)Nc1nc(-c2ccccn2)cs1	-1	-4	3827	-4	-21	62*
COC(=O)C1=C(C)N(Cc2cccnc2)C(=O)C1	2	6	22058*	1	10	-15
CS(=O)(=O)N1N=C(c2cccs2)CC1c1ccc2nccnc2c1 (configuration not stated)	nt	nt	nt	nt	nt	62*
CC(=NNC(=S)N1CCN(c2ccccn2)CC1)c1nccs1	16	30	3551	31*	12	92*
CC(C(=O)Nc1sc2c(c1C(=O)NCc1ccco1)CCCC2)N1C(=O)c2ccccc2C1=O (configuration not stated)	-1	-9	3525	-2	-14	3
Cc1nc(-n2[nH]c3c(c2=O)CCCC3)[nH]c(=O)c1Cc1ccccc1	-1	-4	3847	0	63*	0
CCOc1ccc(C2=Nn3c(nnc3-c3ccc(OC)cc3)SC2)cc1	5	7	17851*	-12	11	-12
COCCn1c(SCc2ccc(C(=O)OC)o2)nc2c([nH]c3ccccc32)c1=O	nt	nt	nt	nt	nt	0
Fc1ccc(CSc2nncn2NCc2ccccc2)cc1	0	-2	21851*	2	-1	-1
Cc1ccc(OCC(=O)N(Cc2ccc(N(C)C)cc2)C2CCS(=O)(=O)C2)cc1C (configuration not stated)	2	?	3505	27	-2	26

Screens deposited in PubChem by several laboratories.
